KB-3-1 tox = kills parental KB-3-1 adenocarcinoma cells. KB-3-1 viability, CellTiter-Glo ATP luminescence, 72 h. Potency, µM (highest dose often 46.1 µM), usual class: cytotoxic. 1.4% of 400,000 active. AID 1347075; further: nearly all actives have a fitted effect of over 60% in size
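Here the drug-naive KB-3-1 line serves as comparator for MDR sub-line selectivity; cells received compound titrations, 72 h at 37 °C, then CellTiter-Glo readout.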
TDP1 cell CPT = growth inhibition of DT40 Tdp1-/-;hTDP1 cells with camptothecin (screen for TDP1 inhibitors). 12% of 420,000 active. AID 686979. Potency, µM (doses to about 46.2 µM), for inactives: at the highest dose activity change, negative = growth inhibition, actives largely listed as inhibitors. chicken DT40 Tdp1-/-;hTDP1 cells + 20 nM CPT, ATP luminescence, 48 h; further: nearly all actives have a fitted effect of over 55% in size
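Chicken DT40 Tdp1-/- cells complemented with human TDP1, 400 cells/well, exposed to compounds plus 20 nM camptothecin for at least 48 h at 37 C; viability read as ATP content by CellTiter-Glo luminescence.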
HT1080 IDH1KD tx = toxicity to HT-1080 IDH1 knockdown cells (counter line) | HT-1080 IDH1 knockdown viability, ATP luminescence, 48 h | Potency, µM (top dose mostly 46.1 µM), for the others: at the highest dose activity, negative = toxicity, actives largely listed as cytotoxic | 2% of 360,000 active | AID 686971;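 further: 0% = DMSO wells and -100% = cell-free medium wells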
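Luminescent ATP read-out (CellTiter-Glo, 10 min at room temperature) after 48 h compound exposure at 37 °C gave viability of IDH1-knockdown HT-1080 cells. Activity was normalised to DMSO and cell-free wells, then fitted as concentration-response curves.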
TDP1 cell noCPT = qHTS for Inhibitors of human tyrosyl-DNA phosphodiesterase 1 (TDP1): qHTS in cells in absence of CPT | 15% of 420,000 active | Potency, µM (top dose mostly 46.2 µM), for the others: at the highest dose activity change, negative = growth inhibition, hits mostly inhibitors | DT40 Tdp1-/- hTDP1 cells, no CPT, ATP luminescence, 48 h; further: nearly all actives have a fitted effect of over 55% in size
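Growth of hTDP1-complemented DT40 Tdp1-knockout cells is measured by ATP luminescence after at least 48 hr compound exposure at 37 °C, with DMSO substituting for the 20 nM CPT used in the parallel screen.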
KB-V1 MDR tox = kills drug-selected multidrug resistant KB-V1 cells. KB-V1 MDR cells viability, CellTiter-Glo, 72 h. Potency, µM (doses to about 46.1 µM), most hits filed as cytotoxic. 3.4% of 400,000 active; further: nearly all actives have a fitted effect of over 60% in size
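KB-V1, DMEM (no phenol red) + 10% FBS; cpd pin-transferred, titration series; 72 h, 37 degrees C; CellTiter-Glo, luminescence. Data normalized, curve-fit.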
HT1080-NT tox = kills 2HG-producing HT-1080-NT fibrosarcoma cells; 1.6% of 360,000 active; Potency, µM (top dose mostly 46.1 µM), inactives show top-dose activity, negative = less viability, actives largely listed as cytotoxic; AID 686970; HT-1080-NT fibrosarcoma viability, CellTiter-Glo ATP luminescence, 48 h;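 further: NT is the 2HG producing partner of a matched IDH1 knockdown line; 0% = DMSO-treated cells and -100% = media-only wells without cells; nearly all actives have a fitted effect of over 55% in size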
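750 cells/well, RPMI + 5% FBS; 2 h settle, compound pin-transfer, 48 h at 37 degrees C. CellTiter-Glo 10 min RT, luminescence. Normalized to DMSO and media-only wells.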
* hit, by the source's call; i = inactive; ? = inconclusive; / = not tested or not shown. Most compounds without a hit are left out; they make up all but 19% or so of the library. The call rests on the fitted dose curve; in most records, active means well fitted curve in the direction sought with a large enough effect; inconclusive means small, poorly fitted or top-dose-only effect, or another doubt; inactive means no such curve, though single readings can be large; an effect the other way counts as inactive or inconclusive. Unless noted, on the % scale 0 is the no-effect control and ±100 the full control effect; potency means the concentration at half of the fitted maximal effect.

SMILES | KB-3-1 tox | TDP1 cell CPT | HT1080 IDH1KD tx | TDP1 cell noCPT | KB-V1 MDR tox | HT1080-NT tox
CCCCc1ccc(NS(=O)(=O)c2cc3c4c(c2)CC(=O)N4CCC3)cc1 | i | 15µM* | / | 12µM* | i | /
COc1ccc(CCNC(=O)c2cc(-c3ccc(C)cc3O)n[nH]2)cc1OC | i | ? | ? | 21µM* | i | ?
COc1cc(Cl)c(C)cc1NC(=O)COC(=O)C1=COCCO1 | i | 2% | -7% | 5% | ? | 1%
CC(=O)N1CCCc2cc(S(=O)(=O)N3CCC(C(=O)Nc4ccc(C)cc4Cl)CC3)ccc21 | i | 15µM* | / | 16µM* | i | /
Cc1ccc(-c2ccc(CN3C(C)C(=O)N(Cc4cn(Cc5ccco5)nn4)CCS3(=O)=O)cc2)cc1 (stereo not given) | i | ? | ? | ? | i | ?
CCCc1cc(=O)[nH]c(SCC(=O)Nc2cc(S(=O)(=O)N3CCCCC3)ccc2Cl)n1 | 8.2µM* | -15% | 15µM* | 4% | ? | 6.5µM*
CCOC(=O)N1CCC(N2CCN(S(=O)(=O)c3ccc([N+](=O)[O-])cc3)CC2)CC1 | ? | 13µM* | -6% | ? | i | 2%
CC1=CC(C)(C)Nc2ccc(Cc3ccc4c(c3)C(C)=CC(C)(C)N4)cc21 | i | 21µM* | -17% | 21µM* | i | -15%
CCN(Cc1ccccc1)C(=O)c1ccc2c(=O)n3c(nc2c1)CCC3 | i | -9% | 19% | ? | 10µM* | 4%
O=C1c2oc3ccccc3c(=O)c2C(c2cccs2)N1CCCN1CCOCC1 (stereo not given) | i | 18µM* | 11% | -27% | i | 6%
Clc1ccc(NC2(c3nnnn3C3CCCCC3)CCCCC2)cc1 | i | 18µM* | -9% | 21µM* | i | -14%
Cc1cc(OCCOc2cccc3cccnc23)cc(C)c1Cl | i | 15µM* | ? | 18µM* | i | ?
Cc1cccc(NC(=O)CN2CCN(C(=O)CN3C(=O)NC4(CCCCC4C)C3=O)CC2)c1C (stereo not given) | i | ? | 0% | -27% | i | 6%
Nc1ccc2c(c1)nc(Cc1ccccc1)n2CCO | i | -2% | 13% | 14% | i | 4%
CCc1ccc(C(=O)NNc2ccc(Cl)cc2)cc1 | ? | -9% | 6.5µM* | -17% | i | ?
Cn1c(C(O)C(O)c2ccccc2)nc2ccccc21 (stereo not given) | i | 0% | -2% | -27% | ? | 2%
C/C(=N\NC(=O)c1cc(C)oc1C)c1ccc2ccccc2c1 | i | ? | 0% | ? | i | -6%
CCOC(=O)c1ccc(Nc2ncnc3c2cnn3-c2cccc(Cl)c2)cc1 | i | 2% | / | ? | i | /
CC1(c2ccccc2)NC(=O)N(CC(=O)Nc2nc(-c3ccccn3)cs2)C1=O (stereo not given) | ? | 23µM* | -21% | 15µM* | i | -3%
Cc1sc(NC(=O)CCS(=O)(=O)c2ccccc2)c(C#N)c1C | ? | 23µM* | -7% | ? | ? | 7%
O=C(CSc1nnc(CNC(=O)c2c(F)cccc2F)o1)NCCc1ccccc1 | / | 5% | 5% | 11% | / | 5%
c1ccc2c(c1)ccc1nnc(SCc3ccc4c(c3)OCO4)n12 | i | 10% | 14% | -21% | i | 1%
COc1ccc(/C=C/c2cc(-c3ccc(C)cc3)o[n+]2C)cc1 | ? | 0.26µM* | 6.5µM* | 0.26µM* | i | 15µM*
COCCN(C(=O)c1csnn1)C(C(=O)NC1CCCC1)c1ccccc1F (stereo not given) | i | -1% | 4% | -16% | i | -1%
CC1=NN(c2ccccc2)C(=O)C1N=Nc1ccc(S(N)(=O)=O)cc1 (stereo not given) | i | -2% | 28% | 4% | i | 12%
CC(C)C(C(=O)NC1CCCC1)N1CCC(O)(c2ccc(Cl)cc2)CC1 (stereo not given) | i | ? | 3% | ? | ? | -13%
